# Results from publication PMC11006913.
# Changes are numbered by the printed parent chain.
# How the values were obtained:
# Assay in all cases: PBM; 200 nM protein, PBS
# Settings in all cases: dsDNA, one strand shown
# [1] = molecular target: SHOX (Homo sapiens, UniProt O15266 103-189)
# [2] = molecular target: T1, SIX6 (Homo sapiens, UniProt O95475 114-200, L167I)
# T1 sequence: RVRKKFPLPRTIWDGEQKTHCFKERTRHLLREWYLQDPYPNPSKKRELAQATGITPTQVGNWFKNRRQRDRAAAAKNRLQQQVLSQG
# [3] = molecular target: T2, SIX6 (Homo sapiens, UniProt O95475 114-200, L143V)
# T2 sequence: T1 sequence with L30V, I54L
# [4] = molecular target: T3, SIX6 (Homo sapiens, UniProt O95475 114-200, H141N)
# T3 sequence: T1 sequence with H28N, I54L
# [5] = molecular target: T4, SIX6 (Homo sapiens, UniProt O95475 114-200, T165P)
# T4 sequence: T1 sequence with T52P, I54L
# [6] = molecular target: T5, SIX6 (Homo sapiens, UniProt O95475 114-200, L167M)
# T5 sequence: T1 sequence with I54M
# [7] = molecular target: T6, SIX6 (Homo sapiens, UniProt O95475 114-200, L143M)
# T6 sequence: T1 sequence with L30M, I54L
# [8] = molecular target: T7, SIX6 (Homo sapiens, UniProt O95475 114-200, L143I)
# T7 sequence: T1 sequence with L30I, I54L
# [9] = molecular target: T8, SIX6 (Homo sapiens, UniProt O95475 114-200, T165G)
# T8 sequence: T1 sequence with T52G, I54L
# [10] = molecular target: T9, SIX6 (Homo sapiens, UniProt O95475 114-200, T139Q)
# T9 sequence: T1 sequence with T26Q, I54L
# [11] = molecular target: T10, SIX6 (Homo sapiens, UniProt O95475 114-200, T165A)
# T10 sequence: T1 sequence with T52A, I54L
# [12] = molecular target: SHOX (Homo sapiens, UniProt O15266 103-189, R173C)
# Sequence of SHOX (Homo sapiens, UniProt O15266 103-189, R173C) (O15266 103-189 R173C): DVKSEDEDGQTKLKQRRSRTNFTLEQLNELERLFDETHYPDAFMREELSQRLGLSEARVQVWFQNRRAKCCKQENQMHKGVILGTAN
# [13] = molecular target: T11, SIX6 (Homo sapiens, UniProt O95475 114-200, L167V)
# T11 sequence: T1 sequence with I54V
# [14] = molecular target: T12, SIX6 (Homo sapiens, UniProt O95475 114-200)
# T12 sequence: T1 sequence with I54L
# [15] = molecular target: T13, SIX6 (Homo sapiens, UniProt O95475 114-200, T165I)
# T13 sequence: T1 sequence with T52I, I54L
# [16] = molecular target: CRX (Homo sapiens, UniProt O43186 26-111)
# Sequence of CRX (Homo sapiens, UniProt O43186 26-111) (O43186 26-111): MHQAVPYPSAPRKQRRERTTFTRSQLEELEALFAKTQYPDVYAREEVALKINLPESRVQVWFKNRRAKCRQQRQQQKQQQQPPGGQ
# [17] = molecular target: CRX (Homo sapiens, UniProt O43186 26-111, E42D)
# Sequence of CRX (Homo sapiens, UniProt O43186 26-111, E42D) (O43186 26-111 E42D): as the sequence (O43186 26-111) above, with E17D counted along it
# [18] = molecular target: CRX (Homo sapiens, UniProt O43186 26-111, R41L)
# Sequence of CRX (Homo sapiens, UniProt O43186 26-111, R41L) (O43186 26-111 R41L): as the sequence (O43186 26-111) above, with R16L counted along it
# [19] = molecular target: HOXA4 (Homo sapiens, UniProt Q00056 201-287, W262R)
# Sequence of HOXA4 (Homo sapiens, UniProt Q00056 201-287, W262R) (Q00056 201-287 W262R): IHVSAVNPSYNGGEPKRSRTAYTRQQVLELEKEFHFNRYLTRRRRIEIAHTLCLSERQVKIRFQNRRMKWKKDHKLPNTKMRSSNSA
# [20] = molecular target: HOXA4 (Homo sapiens, UniProt Q00056 201-287)
# Sequence of HOXA4 (Homo sapiens, UniProt Q00056 201-287) (Q00056 201-287): as the sequence (Q00056 201-287 W262R) above, with R62W counted along it
# [21] = molecular target: HOXA4 (Homo sapiens, UniProt Q00056 201-287, W262F)
# Sequence of HOXA4 (Homo sapiens, UniProt Q00056 201-287, W262F) (Q00056 201-287 W262F): as the sequence (Q00056 201-287 W262R) above, with R62F counted along it
# [22] = molecular target: HOXA7 (Homo sapiens, UniProt P31268 116-202)
# Sequence of HOXA7 (Homo sapiens, UniProt P31268 116-202) (P31268 116-202): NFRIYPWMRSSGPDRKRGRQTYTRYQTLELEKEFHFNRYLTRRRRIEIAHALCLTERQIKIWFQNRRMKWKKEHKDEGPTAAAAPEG
# [23] = molecular target: ALX3 (Homo sapiens, UniProt O95076 139-225, N203Q)
# Sequence of ALX3 (Homo sapiens, UniProt O95076 139-225, N203Q) (O95076 139-225 N203Q): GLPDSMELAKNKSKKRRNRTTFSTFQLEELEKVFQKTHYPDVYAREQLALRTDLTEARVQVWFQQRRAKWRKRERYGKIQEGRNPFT
# [24] = molecular target: HOXD13 (Homo sapiens, UniProt P35453 263-343, T313R)
# Sequence of HOXD13 (Homo sapiens, UniProt P35453 263-343, T313R) (P35453 263-343 T313R): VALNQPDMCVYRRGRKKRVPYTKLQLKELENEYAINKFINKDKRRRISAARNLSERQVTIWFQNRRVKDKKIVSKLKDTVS
# [25] = molecular target: HOXD13 (Homo sapiens, UniProt P35453 263-343)
# Sequence of HOXD13 (Homo sapiens, UniProt P35453 263-343) (P35453 263-343): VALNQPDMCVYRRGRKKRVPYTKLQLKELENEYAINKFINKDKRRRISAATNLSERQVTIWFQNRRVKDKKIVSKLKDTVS
# [26] = molecular target: ALX3 (Homo sapiens, UniProt O95076 139-225)
# Sequence of ALX3 (Homo sapiens, UniProt O95076 139-225) (O95076 139-225): as the sequence (O95076 139-225 N203Q) above, with Q65N counted along it
# [27] = molecular target: ALX3 (Homo sapiens, UniProt O95076 139-225, L168Q)
# Sequence of ALX3 (Homo sapiens, UniProt O95076 139-225, L168Q) (O95076 139-225 L168Q): as the sequence (O95076 139-225 N203Q) above, with L30Q, Q65N counted along it
# [28] = molecular target: HOXD13 (Homo sapiens, UniProt P35453 263-343, T313A)
# Sequence of HOXD13 (Homo sapiens, UniProt P35453 263-343, T313A) (P35453 263-343 T313A): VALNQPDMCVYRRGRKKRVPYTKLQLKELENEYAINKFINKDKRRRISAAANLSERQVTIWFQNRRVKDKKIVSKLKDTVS
# [29] = molecular target: ALX3 (Homo sapiens, UniProt O95076 139-225, L168V)
# Sequence of ALX3 (Homo sapiens, UniProt O95076 139-225, L168V) (O95076 139-225 L168V): as the sequence (O95076 139-225 N203Q) above, with L30V, Q65N counted along it
# [30] = molecular target: HOXA7 (Homo sapiens, UniProt P31268 116-202, W177C)
# Sequence of HOXA7 (Homo sapiens, UniProt P31268 116-202, W177C) (P31268 116-202 W177C): as the sequence (P31268 116-202) above, with W62C counted along it
# [31] = molecular target: ALX3 (Homo sapiens, UniProt O95076 139-225, N203S)
# Sequence of ALX3 (Homo sapiens, UniProt O95076 139-225, N203S) (O95076 139-225 N203S): as the sequence (O95076 139-225 N203Q) above, with Q65S counted along it
# [32] = molecular target: T14, VENTX (Homo sapiens, UniProt O95231 78-163, R121Q)
# T14 sequence: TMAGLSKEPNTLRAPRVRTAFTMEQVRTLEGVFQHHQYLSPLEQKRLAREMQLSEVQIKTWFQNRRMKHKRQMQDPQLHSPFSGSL
# [33] = molecular target: T15, VENTX (Homo sapiens, UniProt O95231 78-163)
# T15 sequence: T14 sequence with Q44R
# [34] = molecular target: ALX4 (Homo sapiens, UniProt Q9H161 200-286)
# Sequence of ALX4 (Homo sapiens, UniProt Q9H161 200-286) (Q9H161 200-286): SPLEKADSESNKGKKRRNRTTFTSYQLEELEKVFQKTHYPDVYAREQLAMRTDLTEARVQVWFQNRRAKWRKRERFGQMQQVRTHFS
# [35] = molecular target: T16, VENTX (Homo sapiens, UniProt O95231 78-163, Y115F)
# T16 sequence: T14 sequence with Y38F, Q44R
# [36] = molecular target: ALX4 (Homo sapiens, UniProt Q9H161 200-286, Q225E)
# Sequence of ALX4 (Homo sapiens, UniProt Q9H161 200-286, Q225E) (Q9H161 200-286 Q225E): as the sequence (Q9H161 200-286) above, with Q26E counted along it
# [37] = molecular target: VAX1 (Homo sapiens, UniProt Q5SQQ9 86-172)
# Sequence of VAX1 (Homo sapiens, UniProt Q5SQQ9 86-172) (Q5SQQ9 86-172): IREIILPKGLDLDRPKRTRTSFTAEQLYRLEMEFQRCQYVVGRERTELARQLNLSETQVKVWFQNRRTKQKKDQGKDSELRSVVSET
# [38] = molecular target: VAX1 (Homo sapiens, UniProt Q5SQQ9 86-172, T142I)
# Sequence of VAX1 (Homo sapiens, UniProt Q5SQQ9 86-172, T142I) (Q5SQQ9 86-172 T142I): as the sequence (Q5SQQ9 86-172) above, with T57I counted along it
# [39] = molecular target: VAX1 (Homo sapiens, UniProt Q5SQQ9 86-172, K157R)
# Sequence of VAX1 (Homo sapiens, UniProt Q5SQQ9 86-172, K157R) (Q5SQQ9 86-172 K157R): as the sequence (Q5SQQ9 86-172) above, with K72R counted along it
# Sequence of SHOX (Homo sapiens, UniProt O15266 103-189) (O15266 103-189): as the sequence (O15266 103-189 R173C) above, with C71R counted along it
sequence,measurement,setting,value
CGACCGCC,binding signal,[1],"7.14 upbm affinity estimate (log intensity, higher = more binding, comparable within an allelic series)"
same,binding signal,[2],"8.99 upbm affinity estimate (log intensity, higher = more binding, comparable within an allelic series)"
same,binding signal,[3],"8.82 upbm affinity estimate (log intensity, higher = more binding, comparable within an allelic series)"
same,binding signal,[4],"8.95 upbm affinity estimate (log intensity, higher = more binding, comparable within an allelic series)"
same,binding signal,[5],"8.87 upbm affinity estimate (log intensity, higher = more binding, comparable within an allelic series)"
same,binding signal,[6],"9.03 upbm affinity estimate (log intensity, higher = more binding, comparable within an allelic series)"
same,binding signal,[7],"8.84 upbm affinity estimate (log intensity, higher = more binding, comparable within an allelic series)"
same,binding signal,[8],"8.91 upbm affinity estimate (log intensity, higher = more binding, comparable within an allelic series)"
same,binding signal,[9],"9.05 upbm affinity estimate (log intensity, higher = more binding, comparable within an allelic series)"
same,binding signal,[10],"8.92 upbm affinity estimate (log intensity, higher = more binding, comparable within an allelic series)"
same,binding signal,[11],"8.95 upbm affinity estimate (log intensity, higher = more binding, comparable within an allelic series)"
same,binding signal,[12],"7.26 upbm affinity estimate (log intensity, higher = more binding, comparable within an allelic series)"
same,binding signal,[13],"8.84 upbm affinity estimate (log intensity, higher = more binding, comparable within an allelic series)"
same,binding signal,[14],"8.95 upbm affinity estimate (log intensity, higher = more binding, comparable within an allelic series)"
same,binding signal,[15],"9.02 upbm affinity estimate (log intensity, higher = more binding, comparable within an allelic series)"
AATATCGA,binding signal,[1],"8.49 upbm affinity estimate (log intensity, higher = more binding, comparable within an allelic series)"
CAGTCGCG,binding signal,[1],"7 upbm affinity estimate (log intensity, higher = more binding, comparable within an allelic series)"
same,binding signal,[16],"8.23 upbm affinity estimate (log intensity, higher = more binding, comparable within an allelic series)"
same,binding signal,[17],"8.35 upbm affinity estimate (log intensity, higher = more binding, comparable within an allelic series)"
same,binding signal,[12],"7.2 upbm affinity estimate (log intensity, higher = more binding, comparable within an allelic series)"
same,binding signal,[18],"8.3 upbm affinity estimate (log intensity, higher = more binding, comparable within an allelic series)"
AATAACGC,binding signal,[1],"8.74 upbm affinity estimate (log intensity, higher = more binding, comparable within an allelic series)"
same,binding signal,[19],"10.2 upbm affinity estimate (log intensity, higher = more binding, comparable within an allelic series)"
same,binding signal,[20],"11.2 upbm affinity estimate (log intensity, higher = more binding, comparable within an allelic series)"
same,binding signal,[21],"10.4 upbm affinity estimate (log intensity, higher = more binding, comparable within an allelic series)"
CCTCTCCG,binding signal,[1],"6.97 upbm affinity estimate (log intensity, higher = more binding, comparable within an allelic series)"
same,binding signal,[2],"8.93 upbm affinity estimate (log intensity, higher = more binding, comparable within an allelic series)"
same,binding signal,[3],"8.82 upbm affinity estimate (log intensity, higher = more binding, comparable within an allelic series)"
same,binding signal,[22],"8.27 upbm affinity estimate (log intensity, higher = more binding, comparable within an allelic series)"
same,binding signal,[4],"8.83 upbm affinity estimate (log intensity, higher = more binding, comparable within an allelic series)"
same,binding signal,[5],"8.87 upbm affinity estimate (log intensity, higher = more binding, comparable within an allelic series)"
same,binding signal,[6],"8.89 upbm affinity estimate (log intensity, higher = more binding, comparable within an allelic series)"
same,binding signal,[7],"8.93 upbm affinity estimate (log intensity, higher = more binding, comparable within an allelic series)"
same,binding signal,[8],"8.91 upbm affinity estimate (log intensity, higher = more binding, comparable within an allelic series)"
same,binding signal,[9],"8.85 upbm affinity estimate (log intensity, higher = more binding, comparable within an allelic series)"
same,binding signal,[10],"8.89 upbm affinity estimate (log intensity, higher = more binding, comparable within an allelic series)"
same,binding signal,[23],"7.63 upbm affinity estimate (log intensity, higher = more binding, comparable within an allelic series)"
same,binding signal,[24],"9.4 upbm affinity estimate (log intensity, higher = more binding, comparable within an allelic series)"
same,binding signal,[11],"8.98 upbm affinity estimate (log intensity, higher = more binding, comparable within an allelic series)"
same,binding signal,[12],"7.06 upbm affinity estimate (log intensity, higher = more binding, comparable within an allelic series)"
same,binding signal,[25],"9.42 upbm affinity estimate (log intensity, higher = more binding, comparable within an allelic series)"
same,binding signal,[13],"8.9 upbm affinity estimate (log intensity, higher = more binding, comparable within an allelic series)"
same,binding signal,[26],"7.51 upbm affinity estimate (log intensity, higher = more binding, comparable within an allelic series)"
same,binding signal,[14],"8.77 upbm affinity estimate (log intensity, higher = more binding, comparable within an allelic series)"
same,binding signal,[27],"7.69 upbm affinity estimate (log intensity, higher = more binding, comparable within an allelic series)"
same,binding signal,[15],"8.86 upbm affinity estimate (log intensity, higher = more binding, comparable within an allelic series)"
same,binding signal,[28],"9.42 upbm affinity estimate (log intensity, higher = more binding, comparable within an allelic series)"
same,binding signal,[29],"7.6 upbm affinity estimate (log intensity, higher = more binding, comparable within an allelic series)"
same,binding signal,[30],"8.41 upbm affinity estimate (log intensity, higher = more binding, comparable within an allelic series)"
same,binding signal,[31],"7.61 upbm affinity estimate (log intensity, higher = more binding, comparable within an allelic series)"
CCGGTCTC,binding signal,[1],"7.18 upbm affinity estimate (log intensity, higher = more binding, comparable within an allelic series)"
same,binding signal,[32],"8.15 upbm affinity estimate (log intensity, higher = more binding, comparable within an allelic series)"
same,binding signal,[33],"8.23 upbm affinity estimate (log intensity, higher = more binding, comparable within an allelic series)"
same,binding signal,[22],"8.45 upbm affinity estimate (log intensity, higher = more binding, comparable within an allelic series)"
same,binding signal,[34],"8.33 upbm affinity estimate (log intensity, higher = more binding, comparable within an allelic series)"
same,binding signal,[35],"8.1 upbm affinity estimate (log intensity, higher = more binding, comparable within an allelic series)"
same,binding signal,[36],"8.34 upbm affinity estimate (log intensity, higher = more binding, comparable within an allelic series)"
same,binding signal,[12],"7.23 upbm affinity estimate (log intensity, higher = more binding, comparable within an allelic series)"
same,binding signal,[37],"7.31 upbm affinity estimate (log intensity, higher = more binding, comparable within an allelic series)"
same,binding signal,[38],"7.3 upbm affinity estimate (log intensity, higher = more binding, comparable within an allelic series)"
same,binding signal,[30],"8.44 upbm affinity estimate (log intensity, higher = more binding, comparable within an allelic series)"
same,binding signal,[39],"7.04 upbm affinity estimate (log intensity, higher = more binding, comparable within an allelic series)"
